# System: Brugia pahangi adult female
# Assay: IC50 motility inhibition on day 3
# Conditions: 3 days
# Description: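 Single adult female Brugia pahangi worms in 24-well plates (RPMI-1640, 5% FBS, 37 °C) were treated with 10 µM of each compound from a 2121-drug library (4 replicates; 1% DMSO vehicle and 10 µM auranofin controls). Motility was recorded with WormAssay dark-field imaging, and % inhibition of motility on day 3 is relative to vehicle. IC50 values for selected hits come from a 6-point dilution series (30 to 0.1 µM) fitted in GraphPad Prism.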
row,SMILES,IC50 motility inhibition on day 3 [µM]
1,CCCCCCCCCCCCCCCC[N+](C)(C)C [cetrimonium bromide],6.16
2,Oc1c(Cl)cc(Cl)c2cccnc12 [chloroxine],0.803
3,Cc1cc(/C=C/c2ccc3cc(N(C)C)ccc3[n+]2C)c(C)n1-c1ccccc1 [pyrvinium pamoate],< 0.1
4,N=C(NCCCCCCNC(=N)NC(=N)Nc1ccc(Cl)cc1)NC(=N)Nc1ccc(Cl)cc1 [chlorhexidine],9.13
5,Clc1ccc(COC(Cn2ccnc2)c2ccc(Cl)cc2Cl)c(Cl)c1 (stereo not given) [miconazole nitrate],3.3
6,Oc1ccc(Cl)c2cccnc12 [cloxyquin],4.9
7,Oc1c(Cl)cc(Cl)cc1Sc1cc(Cl)cc(Cl)c1O [bithionol],6.1
8,C=C(CC)C(=O)c1ccc(OCC(=O)O)c(Cl)c1Cl [ethacrynic acid],2.6
9,Cc1cc(CC(C)CC(C)(C)C)n(O)c(=O)c1 (stereo not given) [piroctone olamine],0.883
10,CC(=O)OC[C@H]1O[C@@H]([S-])[C@H](OC(C)=O)[C@@H](OC(C)=O)[C@@H]1OC(C)=O.CCP(CC)CC.[Au+] [Auranofin],0.7
